Screening results (PubChem BioAssay)
Peg3 promoter = Peg3 promoter activity inhibition; HeLa PEG-Prom luciferase reporter, luminescence, overnight; inhibition, % at 20 µM; 1.7% of 360,000 active; AID 588405;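 active means inhibition of at least 50% at 20 µM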
Shn3 inh set2 = inhibitors of Schnurri-3 3'UTR reporter in osteoblasts; 0.52% of 360,000 active; Clone20 osteoblast Shn3 3'UTR firefly luciferase, 24 h; AID 588674; inhibition, % at 12.5 µM;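 active means mean inhibition of at least 75% with every replicate also reaching 75%; inconclusive means mean inhibition at least 75% but some replicate below; inactive means mean inhibition below 75%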;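 further: 0% = median of neutral control wells and 100% = pilot-screen positive control compound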
PAX8 inh HTS = inhibitors of PAX8 transcriptional activity in RMG-I cells; 1.2% of 360,000 active; inhibition, % at 12.6 µM; RMG-I TPO-luciferase reporter, SteadyGlo, 24 h;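 active means mean replicate inhibition at least 60% with every replicate also reaching 60%; inconclusive means only one of the two criteria is met; inactive means mean below 60% and not all replicates reaching 60%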;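 further: luciferase light reporting Pax8 driven TPO promoter activity; plate controls were median of neutral control wells for no effect and mitoxantrone controls for full effect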
EWS-Fli block = EWS/Fli transcriptional activity inhibition. AID 651661. A673 NR0B1-luciferase reporter, viability-normalised. 0.67% of 350,000 active. inhibition, % at 12.6 µM;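 active means mean inhibition of at least 50% after viability correction, with every replicate also passing that limit; inconclusive means mean reaches 50% but only one of two replicates passes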;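 further: firefly luciferase signal divided by Alamar Blue viability fluorescence both relative to DMSO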
MITF TRPM1 inh = inhibitors of MITF-driven TRPM1 promoter in melanoma cells | SK-MEL-5 TRPM1 promoter luciferase, 24 h | inhibition, % at 12.5 µM | 0.83% of 330,000 active | AID 488899;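 active means mean inhibition across replicates of 60% or more, whatever share of single replicates reaches that level; inconclusive means some that reach 60%, reason not given; inactive means mean inhibition across replicates below 60%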
ABHD5-PLIN5 inh = inhibitors of human ABHD5-perilipin-5 interaction. Split G. princeps luciferase complementation, luminescence, 4 h. inhibition, % at 4 µM. 0.78% of 360,000 active. Q00G26+Q8WTS1. AID 602281;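 active means inhibition above the mean inhibition across every tested compound plus 3 SD, cut at about 22% in these data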;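 further: 0% = DMSO only wells and the 100% control is not disclosed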
Target sequence (Q00G26 whole entry, looked up): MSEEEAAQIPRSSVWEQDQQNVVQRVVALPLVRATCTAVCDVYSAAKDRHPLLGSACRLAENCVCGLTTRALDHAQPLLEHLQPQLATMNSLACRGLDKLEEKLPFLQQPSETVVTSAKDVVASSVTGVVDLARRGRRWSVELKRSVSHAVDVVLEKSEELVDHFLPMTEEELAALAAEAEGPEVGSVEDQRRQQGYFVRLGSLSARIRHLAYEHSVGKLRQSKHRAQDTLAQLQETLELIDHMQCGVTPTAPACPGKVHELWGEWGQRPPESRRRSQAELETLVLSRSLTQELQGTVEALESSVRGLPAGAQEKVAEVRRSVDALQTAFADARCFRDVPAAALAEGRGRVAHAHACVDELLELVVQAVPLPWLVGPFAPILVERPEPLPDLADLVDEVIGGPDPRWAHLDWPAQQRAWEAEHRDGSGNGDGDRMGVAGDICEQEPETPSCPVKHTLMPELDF
Target sequence (Q8WTS1 whole entry, looked up): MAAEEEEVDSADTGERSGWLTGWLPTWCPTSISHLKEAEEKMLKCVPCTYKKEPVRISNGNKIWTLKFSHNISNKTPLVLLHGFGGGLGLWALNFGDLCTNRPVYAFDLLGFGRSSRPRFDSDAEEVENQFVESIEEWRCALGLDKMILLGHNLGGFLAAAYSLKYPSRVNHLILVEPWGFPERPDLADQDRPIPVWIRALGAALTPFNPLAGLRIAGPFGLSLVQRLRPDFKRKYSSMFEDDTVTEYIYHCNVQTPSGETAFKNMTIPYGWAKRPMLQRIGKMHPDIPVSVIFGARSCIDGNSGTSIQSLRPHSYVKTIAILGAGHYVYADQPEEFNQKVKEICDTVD
* = called active by the depositor. Rows were chosen to be rich in hits. Some 3% of all compounds tested hit in one or more screens of this group.

Results for CCCN1[C@@H]2Cn3c(ccc(-c4ccccc4OC)c3=O)[C@H]1[C@@H](C(=O)N1CCOCC1)[C@@H]2CO ?
PAX8 inh HTS: -1.8; EWS-Fli block: -4.0

Results for COc1ccc(CN(C)C[C@@H]2Oc3ccc(NS(=O)(=O)c4ccc(C)cc4)cc3C(=O)N([C@H](C)CO)C[C@@H]2C)cc1 ?
PAX8 inh HTS: -2.7; EWS-Fli block: -0.2

Results for CCNC(=O)C[C@H]1CC[C@@H]2[C@H](COC[C@@H](O)CN2C(=O)C2CCOCC2)O1 ?
PAX8 inh HTS: -11.4; EWS-Fli block: 6.2

What do the screens show for `Cc1ccc(NC(=O)c2cc(S(=O)(=O)N3CCc4ccccc43)cn2C)cc1C`?
Peg3 promoter: 52.0*; Shn3 inh set2: 33.1; PAX8 inh HTS: 50.2; EWS-Fli block: 15.8; MITF TRPM1 inh: 9.5; ABHD5-PLIN5 inh: -6.4

How did C[C@@H]1CCCCO[C@@H](CN(C)S(=O)(=O)c2cccs2)[C@H](C)CN([C@H](C)CO)C(=O)c2cc(NS(=O)(=O)c3cn(C)cn3)ccc2O1 do in these assays?
PAX8 inh HTS: 12.6; EWS-Fli block: -0.5

Results for O=C1S/C(=C/c2ccc(N3CCOCC3)o2)C(=O)N1Cc1ccc(F)cc1 ?
Peg3 promoter: -2.4; Shn3 inh set2: 27.6; PAX8 inh HTS: -9.9; MITF TRPM1 inh: -7.6; ABHD5-PLIN5 inh: 11.8

Results for O=C(CCN1C(=O)/C(=C/c2ccccc2Cl)SC1=S)NN1CCOCC1 ?
Peg3 promoter: -3.5; Shn3 inh set2: -20.2; PAX8 inh HTS: 11.3; EWS-Fli block: 6.5; MITF TRPM1 inh: -12.3; ABHD5-PLIN5 inh: -9.8

Results for COc1ccc(S(=O)(=O)/N=C2/NC(=O)/C(=C/c3ccco3)S2)cc1 ?
Peg3 promoter: 16.9; Shn3 inh set2: 25.9; PAX8 inh HTS: 70.0*; EWS-Fli block: -7.8; MITF TRPM1 inh: 11.4; ABHD5-PLIN5 inh: 5.7

How did COc1ccc(-c2nc3ccc(C)cn3c2NCc2ccccc2)cc1SC1CCCCC1 do in these assays?
Peg3 promoter: 32.8; Shn3 inh set2: 97.5*; MITF TRPM1 inh: -8.1; ABHD5-PLIN5 inh: -2.6

What do the screens show for `O=C(Nc1nccs1)c1cccc(N2C(=O)c3cccc4c([N+](=O)[O-])ccc(c34)C2=O)c1`?
Peg3 promoter: 110.5*; Shn3 inh set2: 0.6; MITF TRPM1 inh: 33.7; ABHD5-PLIN5 inh: 0.7

Results for CC(C)OCCCNC1=C(Cl)C(=O)c2ccccc2C1=O ?
Peg3 promoter: -229.8; PAX8 inh HTS: -121.6; EWS-Fli block: -76.1; ABHD5-PLIN5 inh: -1.1

What do the screens show for `Cc1ccc(S(=O)(=O)N(C)C[C@@H]2Oc3cc(C4=CCCC4)ccc3S(=O)(=O)N([C@H](C)CO)C[C@@H]2C)cc1`?
PAX8 inh HTS: 66.7*; EWS-Fli block: 6.3

How did N#CC1=C(c2ccccc2)/C(=C/c2ccccc2)OC1=O do in these assays?
Peg3 promoter: 104.3*; Shn3 inh set2: 95.2*; MITF TRPM1 inh: 92.2*; ABHD5-PLIN5 inh: 14.0

Results for COc1cccc(C2C(C#N)=C(N)Oc3cc(C)n(Cc4ccco4)c(=O)c32)c1 (stereo not drawn) ?
Peg3 promoter: 10.6; Shn3 inh set2: -2.8; MITF TRPM1 inh: 3.3; ABHD5-PLIN5 inh: 22.3*

What do the screens show for `COc1cccc(NC(=O)C[C@@H]2CC[C@H]3[C@H](COc4ccc(NC(=O)C5CCOCC5)cc4C(=O)N3C)O2)c1`?
PAX8 inh HTS: -5.2; EWS-Fli block: -1.0

How did C[C@@H]1CN([C@@H](C)CO)C(=O)Cc2cc(NS(=O)(=O)c3ccc(Cl)cc3)ccc2O[C@H]1CN(C)Cc1ccc(-c2ccccc2)cc1 do in these assays?
PAX8 inh HTS: 68.9*; EWS-Fli block: 34.4

What do the screens show for `O=[N+]([O-])c1ccc(/C=N/Nc2ccnc3cc(Cl)ccc23)o1`?
Peg3 promoter: 93.1*; Shn3 inh set2: -5.4; PAX8 inh HTS: 9.0; EWS-Fli block: -19.8; MITF TRPM1 inh: inconclusive; ABHD5-PLIN5 inh: 4.1

How did CO[C@H]1CN(C)C(=O)c2cc(NC(=O)c3ccc(F)cc3)ccc2OC[C@@H](C)N(C(=O)c2ccc(F)cc2)C[C@@H]1C do in these assays?
PAX8 inh HTS: 1.1; EWS-Fli block: -0.9

What do the screens show for `COc1cccc(/C=N/NC(=O)c2c(-c3ccccc3)noc2C)c1OC`?
Peg3 promoter: -2.4; Shn3 inh set2: -8.4; PAX8 inh HTS: -9.2; MITF TRPM1 inh: 4.9; ABHD5-PLIN5 inh: -1.7

What do the screens show for `CCOC(=O)c1sc(NC(=O)c2ccc3ncsc3c2)nc1C`?
Peg3 promoter: -29.0; Shn3 inh set2: -46.1; PAX8 inh HTS: 32.8; EWS-Fli block: 87.1*; ABHD5-PLIN5 inh: 2.6

What do the screens show for `CCSc1nsc(NC(=O)Nc2cccc(F)c2)n1`?
Peg3 promoter: -92.0; Shn3 inh set2: 43.3; PAX8 inh HTS: 90.4*; EWS-Fli block: -24.7; MITF TRPM1 inh: 42.9; ABHD5-PLIN5 inh: -16.4

Results for Brc1ccc2c(c1)C(C1=NCCN1)c1ccccc1CS2 (stereo not drawn) ?
Peg3 promoter: 32.7; Shn3 inh set2: 12.0; PAX8 inh HTS: 10.8; EWS-Fli block: 58.0*; MITF TRPM1 inh: -6.2; ABHD5-PLIN5 inh: -5.0

Results for COc1cc2c(cc1OC)CN(C(=O)[C@H]1[C@@H]3C(=O)O[C@@H](c4ccccc4)[C@@H](c4ccccc4)N3[C@@H](c3ccc(O)cc3)[C@]13C(=O)Nc1ccccc13)CC2 ?
PAX8 inh HTS: 17.8; EWS-Fli block: 8.5

How did O=C(NCCc1ccccc1)C(=O)NCC1CCCN1S(=O)(=O)c1ccccc1 (stereo not drawn) do in these assays?
Peg3 promoter: 40.3; Shn3 inh set2: 10.0; PAX8 inh HTS: 20.5; EWS-Fli block: 45.4; MITF TRPM1 inh: 26.8; ABHD5-PLIN5 inh: 0.6

How did Oc1ccc(C[C@@H]2CNCCN2CCC23CC4CC(CC(C4)C2)C3)cc1 do in these assays?
Peg3 promoter: 50.6*; Shn3 inh set2: -8.3; PAX8 inh HTS: 8.1; EWS-Fli block: 11.0; MITF TRPM1 inh: 19.3; ABHD5-PLIN5 inh: 12.9

Results for CC(=NNC(=S)Nc1cccc(C)c1)c1ccccn1 ?
Peg3 promoter: -55.5; Shn3 inh set2: 93.0*; PAX8 inh HTS: 77.9*; EWS-Fli block: 21.7; MITF TRPM1 inh: 72.2*; ABHD5-PLIN5 inh: 1.0

How did C[C@@H]1CCCCO[C@@H](CN(C)C(=O)Cc2ccccc2)[C@H](C)CN([C@H](C)CO)C(=O)c2cc(NC(=O)c3ccncc3)ccc2O1 do in these assays?
PAX8 inh HTS: 4.9; EWS-Fli block: 4.4

Results for CC1CC(C)(C)CC2(C1)NC(=O)N(CC(=O)N1CCN(Cc3ccc(C#N)cc3)CC1)C2=O (stereo not drawn) ?
Peg3 promoter: -11.3; Shn3 inh set2: 85.8*; PAX8 inh HTS: 30.7; EWS-Fli block: 31.0; MITF TRPM1 inh: 22.0; ABHD5-PLIN5 inh: -0.3

Results for CCC(=O)N(C)C[C@H]1Oc2cc(-c3ccc(C)cc3)ccc2S(=O)(=O)N([C@H](C)CO)C[C@H]1C ?
EWS-Fli block: -3.4
